This is an account of results in PubChem BioAssay (Tox21).

A number with no mark means an inactive call. Results filed as inconclusive are left out. Activity calls are given as the source filed them. Calls come from the whole dose curve.
% is set by controls: 0 for no effect and ±100 for the full control effect.

Acetylcholinesterase (Homo sapiens), sequence (P22303 whole entry, looked up): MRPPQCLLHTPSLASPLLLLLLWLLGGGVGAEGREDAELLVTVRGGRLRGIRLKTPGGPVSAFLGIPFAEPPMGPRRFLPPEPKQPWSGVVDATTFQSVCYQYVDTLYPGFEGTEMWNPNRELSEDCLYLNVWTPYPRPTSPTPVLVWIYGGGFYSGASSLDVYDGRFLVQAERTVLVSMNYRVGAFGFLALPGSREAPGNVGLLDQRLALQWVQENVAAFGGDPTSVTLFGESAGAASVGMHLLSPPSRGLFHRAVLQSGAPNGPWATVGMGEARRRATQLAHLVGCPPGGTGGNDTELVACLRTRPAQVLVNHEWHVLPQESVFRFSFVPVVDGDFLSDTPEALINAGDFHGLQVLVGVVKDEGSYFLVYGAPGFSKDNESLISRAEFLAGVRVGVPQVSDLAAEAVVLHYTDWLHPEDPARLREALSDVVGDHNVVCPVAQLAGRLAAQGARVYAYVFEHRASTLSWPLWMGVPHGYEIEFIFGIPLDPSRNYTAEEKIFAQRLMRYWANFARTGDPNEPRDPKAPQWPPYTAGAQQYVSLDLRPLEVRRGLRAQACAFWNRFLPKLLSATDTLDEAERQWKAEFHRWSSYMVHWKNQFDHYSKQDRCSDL

The target of the first test is Acetylcholinesterase (Homo sapiens) (UniProt P22303). Nature of the test: Acetylcholinesterase (AChE) small molecule antagonists: fluorescence cell-based qHTS assay (AID 1347398). Note: nearly all actives have a fitted effect of over 50% in size. Note: potency is the fitted concentration of half-maximal effect. Conditions: SH-SY5Y cells; Potency: AChE activity; outcome: AChE activity; series mostly up to 115 µM; activity change, negative = inhibition: at the top concentration. In outline:
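Using neuroblastoma SH-SY5Y cells as the enzyme source, test chemicals are preincubated 30 min at 37 C; AChE-driven acetylthiocholine cleavage is then quantified by thiocholine-dependent Thiolite Green fluorescence after 40 min at room temperature.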
In general terms: In qHTS, concentration-response curves come from the screen itself.
Turning to `Nc1cccc(O)c1`, the “activity change, negative = inhibition” value is -2.67%.
With `CCN(CC)c1ccc(C=O)c(O)c1`, the Potency is 35.6 µM (active).
Regarding `CC(C)(N)C#N`, the “activity change, negative = inhibition” value is 5.43%.
On the same count and under the same terms, under `CC[C@H](C)COC(=O)/C=C/c1ccc(N=Cc2ccc(OC)cc2)cc1` stands -13.7%.
In the case of `S=c1nc[nH]c2nc[nH]c12`, the Potency entry is “inactive”.
With `CCCCC(CC)CN1C(=O)C2C3C=CC(C3)C2C1=O` (stereo not given), the “activity change, negative = inhibition” value is -0.0126%.
Same read-out and setting: under `CCCNC(C)C(=O)Nc1ccccc1C` (stereo not given) stands 0.295% [at 53.7 µM].
The same measure, in the same setting: to `CCCCCCCCOS(=O)(=O)O` belongs 1.14%.
Same read-out and setting: under `COC(=O)CCCC(=O)O` stands 0.566%.
Regarding `Cc1cccc(Nc2cc(Cl)nc(SCC(=O)O)n2)c1C`, the Potency entry is “inactive”.
On to `CC1=CC(C)C(C=O)C(C)C1` (stereo not given), for which the “activity change, negative = inhibition” value was -0.739%.
For `O=C(O)CSCC(=O)NC1CCSC1=O` (stereo not given), the “activity change, negative = inhibition” value is 5.27% [at 53.7 µM].
As to `O=C1CCCCCCCCCCC1`, the Potency result was “inactive”.
Take `C[C@@H]1C[C@H]2[C@@H]3CCC4=CC(=O)C=C[C@]4(C)[C@@]3(F)[C@@H](O)C[C@]2(C)[C@@]1(O)C(=O)COC(=O)c1ccncc1`: the “activity change, negative = inhibition” value is -28.4% [at 53.7 µM].
With `C=C(C)C(=O)OCCCCCC`, the Potency entry is “inactive”.
Same read-out and setting: under `O=C(Cl)c1c(Cl)cccc1Cl` stands 40.4 µM (active).
Consider `O=C(O)C1CCC(C(=O)O)CC1` (stereo not given), for which the “activity change, negative = inhibition” value was 2.17%.
The same measure, in the same setting: under `Cn1cnc2c(=O)[nH]c(N)nc21` stands 0.959%.
The same measure, in the same setting: to `CCCOc1ccc2nc(NC(=O)OC)[nH]c2c1` belongs 2.68% [at 53.7 µM]; to `O=C1CCCC(=O)O1`, 1.36%.
Still for that read-out and setting: to `CC[N+](CC)(CC(=O)Nc1c(C)cccc1C)Cc1ccccc1` (tested in a mixture with another compound) belongs -15.2% [at 53.7 µM].
Turning to `CCOC(=O)C(C)(C)Oc1ccc(Cl)cc1`, the Potency entry is “inactive”.
Take `CC1=C(/C=C/C(C)=C/C=C/C(C)=C/C(=O)O)C(C)(C)CCC1`: the Potency result is “inactive”.
Take `C=C/C(C)=C/C/C=C(\C)CCC=C(C)C`: the “activity change, negative = inhibition” value is -17.2%.
The same measure, in the same setting: under `Nc1nc(N)c2nc(CNc3ccc(C(=O)N[C@@H](CCC(=O)O)C(=O)O)cc3)cnc2n1` stands -8.7%; under `CNCCC(Oc1ccccc1OC)c1ccccc1` (stereo not given), 2.91% [at 53.7 µM].
Turning to `CC(=O)Oc1ccccc1C(=O)Nc1ncc([N+](=O)[O-])s1`, the Potency result is “inactive”.
Turning to `CC(C)(C)NC(=O)[C@H]1CC[C@H]2[C@@H]3CC[C@H]4NC(=O)C=C[C@]4(C)[C@H]3CC[C@]12C`, the Potency entry is “inactive”.
Take `CO[Si](C)(C)OC`: the “activity change, negative = inhibition” value was -1.26%.
The same measure, in the same setting: under `O=C(O)C1(C(=O)O)CCC1.[NH2-].[NH2-].[Pt+2]` stands -11.1% [at 53.7 µM]; under `CN1N=C(C(N)=O)CCC1=O`, -5.97% [at 53.7 µM]; under `Cc1ccc(Cl)c(Nc2ccccc2C(=O)O)c1Cl`, 5.53% [at 53.7 µM].
The same measure, in the same setting: under `CCCCNc1c(C(=O)OCC)c(C)nc2c1cnn2CC` stands -13.3% [at 53.7 µM]; under `C[C@@H](O)C(=O)O`, 3.37%.
For `C=C[C@](C)(O)CC[C@@H]1[C@@]2(C)CCCC(C)(C)[C@@H]2CC[C@@]1(C)O`, the “activity change, negative = inhibition” value was -6.08%.
The same measure, in the same setting: under `O=C(c1ccc2c(c1)C(=O)OC2=O)c1ccc2c(c1)C(=O)OC2=O` stands 1.59%.
On to `CN1C(=O)N(C)C(O)C1O` (stereo not given), for which the “activity change, negative = inhibition” value was 3.61%.
On the same count and under the same terms, under `Nc1ccc2c(c1)CN1C(=O)c3ccccc3C1=N2` stands -15.4% [at 23.8 µM]; under `Cc1ccc(Br)cc1`, 0.508%; under `CCCCCCCC(=O)OCCCCCC`, 1.86%.

For another test the target is unchanged. The test can be described thus: Acetylcholinesterase (AChE) small molecule antagonists: enzyme-based qHTS assay with human liver microsomes (AID 1347399). Note: nearly all actives have a fitted effect of over 60% in size. The following applies: Potency: qHTS inhibition; outcome: qHTS inhibition; series mostly up to 115 µM; activity change, negative = inhibition: at the top concentration. In outline:
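Recombinant human AChE (50 mU/mL in the enzyme mix) and human liver microsomes (0.25 mg/mL final) were preincubated with compound and NADPH (0.25 mg/mL final) for 30 min at 37 C. Acetylthiocholine/DTNB was then added; thiocholine was read colorimetrically after 10 min at room temperature.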
For `Nc1cccc(O)c1`, the “activity change, negative = inhibition” value is -2.5%.
The same measure, in the same setting: under `CCN(CC)c1ccc(C=O)c(O)c1` stands -9.88%; under `CC(C)(N)C#N`, 0.794%; under `CC[C@H](C)COC(=O)/C=C/c1ccc(N=Cc2ccc(OC)cc2)cc1`, 2.03%.
Take `S=c1nc[nH]c2nc[nH]c12`: the Potency result was “inactive”.
Regarding `CCCCC(CC)CN1C(=O)C2C3C=CC(C3)C2C1=O` (stereo not given), the “activity change, negative = inhibition” value is -4.81%.
Regarding `CCCNC(C)C(=O)Nc1ccccc1C` (stereo not given), the “activity change, negative = inhibition” value is -0.168% [at 53 µM].
The same measure, in the same setting: under `CCCCCCCCOS(=O)(=O)O` stands 1.91%; under `COC(=O)CCCC(=O)O`, -0.901%.
`Cc1cccc(Nc2cc(Cl)nc(SCC(=O)O)n2)c1C`: the Potency result is “inactive”.
Regarding `CC1=CC(C)C(C=O)C(C)C1` (stereo not given), the “activity change, negative = inhibition” value is -0.012%.
On the same count and under the same terms, under `O=C(O)CSCC(=O)NC1CCSC1=O` (stereo not given) stands 0.336% [at 53 µM].
`O=C1CCCCCCCCCCC1`: the Potency entry is “inactive”.
In the case of `C[C@@H]1C[C@H]2[C@@H]3CCC4=CC(=O)C=C[C@]4(C)[C@@]3(F)[C@@H](O)C[C@]2(C)[C@@]1(O)C(=O)COC(=O)c1ccncc1`, the “activity change, negative = inhibition” value was 1.68% [at 53 µM].
Turning to `C=C(C)C(=O)OCCCCCC`, the Potency entry is “inactive”.
For the molecule `O=C(Cl)c1c(Cl)cccc1Cl`, the “activity change, negative = inhibition” value is 0.324%.
The same measure, in the same setting: under `O=C(O)C1CCC(C(=O)O)CC1` (stereo not given) stands -0.291%; under `Cn1cnc2c(=O)[nH]c(N)nc21`, -0.792%; under `CCCOc1ccc2nc(NC(=O)OC)[nH]c2c1`, -0.837% [at 53 µM].
On to `O=C1CCCC(=O)O1`, for which the “activity change, negative = inhibition” value was 0.359%.
On to `CC[N+](CC)(CC(=O)Nc1c(C)cccc1C)Cc1ccccc1` (tested in a mixture with another compound), for which the “activity change, negative = inhibition” value was -1.38% [at 53 µM].
As for `CCOC(=O)C(C)(C)Oc1ccc(Cl)cc1`, the Potency result is “inactive”.
Still for that read-out and setting: under `CC1=C(/C=C/C(C)=C/C=C/C(C)=C/C(=O)O)C(C)(C)CCC1` stands “inactive”.
`C=C/C(C)=C/C/C=C(\C)CCC=C(C)C`: the “activity change, negative = inhibition” value is -1.92%.
Still for that read-out and setting: to `Nc1nc(N)c2nc(CNc3ccc(C(=O)N[C@@H](CCC(=O)O)C(=O)O)cc3)cnc2n1` belongs 7.08%.
On the same count and under the same terms, under `CNCCC(Oc1ccccc1OC)c1ccccc1` (stereo not given) stands -1.01% [at 53 µM].
Regarding `CC(=O)Oc1ccccc1C(=O)Nc1ncc([N+](=O)[O-])s1`, the Potency result is “inactive”.
Still for that read-out and setting: to `CC(C)(C)NC(=O)[C@H]1CC[C@H]2[C@@H]3CC[C@H]4NC(=O)C=C[C@]4(C)[C@H]3CC[C@]12C` belongs “inactive”.
Take `CO[Si](C)(C)OC`: the “activity change, negative = inhibition” value was 0.291%.
On to `O=C(O)C1(C(=O)O)CCC1.[NH2-].[NH2-].[Pt+2]`, for which the “activity change, negative = inhibition” value was -2.36% [at 53 µM].
With `CN1N=C(C(N)=O)CCC1=O`, the “activity change, negative = inhibition” value is -0.0401% [at 53 µM].
On the same count and under the same terms, under `Cc1ccc(Cl)c(Nc2ccccc2C(=O)O)c1Cl` stands 0% [at 53 µM]; under `CCCCNc1c(C(=O)OCC)c(C)nc2c1cnn2CC`, 0% [at 53 µM]; under `C[C@@H](O)C(=O)O`, 0.146%.
Still for that read-out and setting: to `C=C[C@](C)(O)CC[C@@H]1[C@@]2(C)CCCC(C)(C)[C@@H]2CC[C@@]1(C)O` belongs 0.373%; to `O=C(c1ccc2c(c1)C(=O)OC2=O)c1ccc2c(c1)C(=O)OC2=O`, 0.345%.
On the same count and under the same terms, to `CN1C(=O)N(C)C(O)C1O` (stereo not given) belongs 0.993%; to `Nc1ccc2c(c1)CN1C(=O)c3ccccc3C1=N2`, 6.82% [at 23.6 µM]; to `Cc1ccc(Br)cc1`, -2.54%.
On to `CCCCCCCC(=O)OCCCCCC`, for which the “activity change, negative = inhibition” value was -0.524%.
